Source: the supplement of paper PMC10981050
Counter-ions that a name gives are not always drawn.

test system: OCI-AML2; assay: cell viability relative to vehicle control; higher = less cytotoxic; conditions: 10 µM; SRSF2 genotype: wt/wt
Method in brief: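 Four leukaemia lines, as CRISPR-edited mutant clones and isogenic wild-type clones, were tested against Selleck bioactive, kinase and epigenetic probe libraries after removal of identity-inconsistent compounds. Cells were exposed to a single 10 µM dose for 48 h, and CellTiter-Glo luminescence was then read. Viability was calculated relative to the on-plate vehicle control.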

Row | Structure (SMILES) | cell viability [%]
1 | Cc1csc(-c2nnc(Nc3ccc(Oc4ncccc4-c4ccnc(N)n4)cc3)c3ccccc23)c1 | 33.4
2 | CN1CCC(c2c(O)cc(O)c3c(=O)cc(-c4ccccc4Cl)oc23)C(O)C1 (stereo not given) [Flavopiridol (Alvocidib) HCl] | 16.3
3 | Cc1ccc(C(C)C)c(O)c1 [Thymol] | 101
4 | CN1CCN(c2ccc(Nc3cc(-c4cccc(-n5ccc6cc(C7CC7)cc(F)c6c5=O)c4CO)cn(C)c3=O)nc2)CC1 | 4.49
5 | NS(N)(=O)=O [Sulfamide] | 108
6 | COc1ccc(Oc2cc(C)c(-c3csc(NC(=O)c4ccncc4)n3)c(C)c2)cc1 | 32.2
7 | Cc1c(O)c(=O)ccn1C [Deferiprone] | 96.3
8 | CCCCCCNC(=O)n1cc(F)c(=O)[nH]c1=O [Carmofur] | 58.3
9 | C[C@@H]1COCCN1c1cc(C2([S@](C)(=N)=O)CC2)nc(-c2cc[nH]c3nccc2-3)n1 | 12
10 | Cc1nc(Nc2cnn(C3CCNCC3)c2)nc2c1N(C)C(=O)c1cc3ccccc3cc1N2C | 22
11 | CCCOc1ccc2[nH]c(NC(=O)OC)nc2c1 [Oxibendazole] | 8.07
12 | COC1=CC(=O)c2ccccc2C1=O [2-Methoxy-1,4-naphthoquinone] | 38.8
13 | CC(=O)c1ccc2c(c1)c1cc(C(C)=O)ccc1n2CCNC(C)C | 20.6
14 | CC(C(=O)O)c1ccc2c(c1)CC(=O)c1ccccc1S2 (stereo not given) [Zaltoprofen] | 104
15 | CC(C)Oc1ccc(C(=O)N[C@H](CNC(=O)CN(C)C)Cc2ccc(-c3cn4cccc([C@H](C)O)c4n3)cc2)cc1Cl | 14.5
16 | NC(=O)c1cccc2cn(-c3ccc([C@@H]4CCCNC4)cc3)nc12 [MK-4827(Niraparib) tosylate] | 47.3
17 | O=C(O)Cc1ccccc1Nc1c(Cl)cccc1Cl [Diclofenac Sodium] | 102
18 | C#CC1(O)CC[C@H]2[C@@H]3CCC4=CC(=O)CC[C@@H]4[C@H]3CC[C@@]21CC (stereo not given in full) [Norgestrel] | 114
19 | COC(=O)C1=C(C)NC(C)=C(C(=O)OCCN2CCN(C(c3ccccc3)c3ccccc3)CC2)C1c1cccc([N+](=O)[O-])c1 (stereo not given) [Manidipine (Manyper)] | 41
20 | CN(C)N(C)C(=O)[C@@]1(Cc2ccccc2)CCCN(C(=O)[C@@H](Cc2c[nH]c3ccccc23)NC(=O)C(C)(C)N)C1 [Anamorelin] | 68.2

Row | Structure (SMILES) | cell viability [%]
21 | O=C(O)CCCCC(CCSCc1ccccc1)SCc1ccccc1 (stereo not given) | 112
22 | COc1ccc(C(=O)C(=O)c2ccc(OC)cc2)cc1 | 90.8
23 | CNC(=O)c1cc(Oc2ccc(NC(=O)Nc3ccc(Cl)c(C(F)(F)F)c3)cc2)ccn1 [Sorafenib Tosylate] | 11.3
24 | C[C@@H](O)[C@H]1C(=O)N2C(C(=O)O)=C(S[C@@H]3CN[C@H](C(=O)N(C)C)C3)[C@H](C)[C@H]12 [Meropenem] | 101
25 | COC(=O)C1=C(C)NC(C)=C(C(=O)OCC(C)C)C1c1ccccc1[N+](=O)[O-] (stereo not given) [Nisoldipine] | 55.3
26 | COc1cccc(/C=N/N(C(=O)C(F)(F)F)c2ccc(C)cc2C)c1 | 106
27 | CN(CC(=O)N(Cc1ccc(C2CCCCC2)cc1)c1ccc(C(=O)O)cc1)S(=O)(=O)c1c(F)c(F)c(F)c(F)c1F | 0.08
28 | C=CC(=O)Nc1cccc(Oc2nc(Nc3ccc(N4CCN(C)CC4)cc3)ncc2Cl)c1 | 5.07
29 | CO[C@@]12[C@H](COC(N)=O)C3=C(C(=O)C(C)=C(N)C3=O)N1C[C@@H]1N[C@@H]12 [Mitomycin C] | 0.98
30 | Clc1cccc(-c2nnnn2Cc2cccnc2)c1Cl | 116
31 | Cc1cccc(Nc2ccncc2S(=O)(=O)NC(=O)NC(C)C)c1 [Torsemide (Demadex)] | 104
32 | O=c1cc(-c2ccc(O)cc2)oc2cc(O)c([C@@H]3O[C@H](CO)[C@@H](O)[C@H](O)[C@H]3O)c(O)c12 [Isovitexin] | 103
33 | C=C1[C@@H]2CC[C@@H](C2)C1(C)C [Camphene] | 97.1
34 | CN(C)c1cccc(-c2c3c(=O)n(-c4ccccc4Cl)[nH]c3cc(=O)n2C)c1 | 114
35 | CO[C@H]1C[C@@H]2CC[C@@H](C)[C@@](O)(O2)C(=O)C(=O)N2CCCC[C@H]2C(=O)O[C@H]([C@H](C)C[C@@H]2CC[C@H](n3cnnn3)[C@H](OC)C2)CC(=O)[C@H](C)/C=C(\C)[C@@H](O)[C@@H](OC)C(=O)[C@H](C)C[C@H](C)/C=C/C=C/C=C/1C [Zotarolimus (ABT-578)] | 61.1
36 | CCC(=O)OCC(=O)[C@@]1(OC(=O)CC)[C@@H](C)C[C@H]2[C@@H]3CCC4=CC(=O)C=C[C@]4(C)[C@@]3(F)[C@@H](O)C[C@@]21C [Betamethasone Dipropionate (Diprolene)] | 120
37 | O=C(O)c1cc(I)ccc1NC(=O)[C@H](Cc1ccccc1)NCc1ccccc1 | 119
38 | C=CC(=O)N1CC[C@@H](Oc2nc(Nc3ccc(N4CCC(N5CCN(C)CC5)CC4)cc3)c(C(N)=O)nc2CC)C1 [ASP8273 (Naquotinib)] | 24.4
39 | O=c1c(-c2ccc(O)cc2)coc2c([C@@H]3O[C@H](CO)[C@@H](O)[C@H](O)[C@H]3O)c(O)ccc12 [Puerarin (Kakonein)] | 102
40 | COc1ccc(-n2nc(C(N)=O)c3c2C(=O)N(c2ccc(N4CCCCC4=O)cc2)CC3)cc1 [Apixaban] | 96.7
